# Hits are enriched below; roughly 9.4% of the tested compounds scored in any of these assays.
# Rab9 prom act: qHTS Assay for Rab9 Promoter Activators; Huh7 Rab9 promoter-luciferase reporter, luminescence, 24 h; Potency, µM (top dose mostly 9.22 µM), without a hit: top-dose activation, negative = inhibition, hits mostly activators; 2.8% of 320,000 active; further: % of control where 0% means no effect; nearly all actives have a fitted effect of over 60% in size
#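 Promoter activation is measured as luciferase luminescence in Huh7 cells stably transfected with a Rab9 promoter–luciferase construct, following 24 h compound exposure at 37 °C and 10 min reagent incubation at ambient temperature.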
# SMN2 splice enh: qHTS Assay for Enhancers of SMN2 Splice Variant Expression; AID 1458, 2008; Potency, µM (doses to about 46.1 µM), for inactives: at the highest dose activity change, positive = activation, hits mostly activators; 2.8% of 210,000 active; HEK293 SMN2-luciferase splicing reporter, luminescence, 30-36 h; further: % of control where 0% means no effect; nearly all actives have a fitted effect of over 55% in size
#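 HEK293 cells carry an SMN2 minigene-luciferase reporter in which exon 7 inclusion puts luciferase in frame. Cells were seeded at 2000 cells/well, attached for 10-12 hours, then exposed to compounds for 30-36 hours at 37C before ONE-Glo luminescence.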
# ELG1 repair inh: qHTS screen for small molecules that inhibit ELG1-dependent DNA repair in human embryonic kidney (HEK293T) cells expressing luciferase-tagged ELG1 | HEK293T ELG1-luciferase reporter, luminescence, 16 h; DNA damage induced by 5-fluorouridine | Potency, µM (series often up to 46.1 µM), for inactives: at the highest dose activity change, negative = inhibition, usual class: inhibitors | 2.3% of 330,000 active; further: on the % scale 0 is the no-effect control and ±100 the full control effect; nearly all actives have a fitted effect of over 55% in size
#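 Step one: seed 2,000 cells per well. Step two: pin-transfer compound or DMSO alongside 5-fluorouridine. Step three: incubate 16 hr, 37 °C, 5% CO2. Step four: add ONE-Glo, wait 30 min, read luminescence.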
# ELG1 genotox: qHTS screen for small molecules that induce genotoxicity in human embryonic kidney (HEK293T) cells expressing luciferase-tagged ELG1; 1.3% of 330,000 active; HEK293T ELG1-luciferase reporter, luminescence, 16 h; Potency, µM (titrated, usually from 46 µM), for the others: at the top dose activity change, positive = activation, hits mostly activators; further: % of control where 0% means no effect; nearly all actives have a fitted effect of over 60% in size
#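 Luminescence read-out: rising ELG1-luciferase signal, reflecting elevated ELG1 protein under genetic stress, flags genotoxic compounds. Cells were treated for 16 hr at 37 °C before ONE-Glo detection.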
# FLuc counter: qHTS profiling assay for firefly luciferase inhibitor/activator using purifed enzyme and Km concentrations of substrates (counterscreen for miR-21 project); Potency, µM (series often up to 57.5 µM), for inactives: at the top dose activity change, negative = inhibition, actives largely listed as inhibitors; purified FLuc, Km substrates, luminescence inhibition; Luciferin 4-monooxygenase (Photinus pyralis), P08659; 6.9% of 360,000 active; AID 588342, 2011;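 further: plate controls were vehicle for no effect and reference inhibitor for full effect; nearly all actives have a fitted effect of over 55% in size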
# Target sequence (P08659 whole entry, looked up): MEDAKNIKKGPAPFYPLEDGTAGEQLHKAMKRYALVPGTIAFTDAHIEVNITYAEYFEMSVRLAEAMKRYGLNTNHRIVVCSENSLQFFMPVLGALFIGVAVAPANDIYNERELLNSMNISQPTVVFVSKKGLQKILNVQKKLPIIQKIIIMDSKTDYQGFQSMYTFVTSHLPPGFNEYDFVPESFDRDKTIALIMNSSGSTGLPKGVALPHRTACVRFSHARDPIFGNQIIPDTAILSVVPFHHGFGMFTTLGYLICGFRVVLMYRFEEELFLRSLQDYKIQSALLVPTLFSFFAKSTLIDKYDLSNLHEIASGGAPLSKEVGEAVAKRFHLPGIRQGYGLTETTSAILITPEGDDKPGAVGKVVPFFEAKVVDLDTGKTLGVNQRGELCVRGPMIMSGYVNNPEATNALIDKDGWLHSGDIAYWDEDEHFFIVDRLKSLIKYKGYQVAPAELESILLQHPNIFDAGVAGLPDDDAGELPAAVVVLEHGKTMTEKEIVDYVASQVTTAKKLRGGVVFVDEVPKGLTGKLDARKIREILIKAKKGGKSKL
#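 Purified P. pyralis luciferase, 10 nM final, with Km-level 10 uM D-luciferin and 10 uM ATP in 50 mM Tris acetate pH 7.5, 10 mM Mg acetate, 0.01% Tween-20, 0.05% BSA; 6-point qHTS titration about 60 µM downward; luminescence read.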
# NPC1 prom act: qHTS Assay for NPC1 Promoter Activators. 2.4% of 320,000 active. Huh7 NPC1 promoter luciferase reporter, 24 h. Potency, µM (doses to about 9.22 µM), inactives show at the highest dose activation, usual class: activators. AID 485313, 2010; further: % of control where 0% means no effect; nearly all actives have a fitted effect of over 60% in size
#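 Quantitative HTS used a cell-based reporter: Huh7 cells stably bearing the NPC1 promoter upstream of luciferase were treated with compounds for 24 h, and promoter activation was read as luminescence.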
# * marks the source's active call; other numbers are inactive results; ? = inconclusive; · = not tested or not shown; [ ] = remark or other dose. The call rests on the fitted dose curve; in most records, active means well fitted curve in the direction sought with a large enough effect; inconclusive means small, poorly fitted or top-dose-only effect, or another doubt; inactive means no such curve, though single readings can be large; an effect the other way counts as inactive or inconclusive. Potency means the concentration at half of the fitted maximal effect.
SMILES,Rab9 prom act,SMN2 splice enh,ELG1 repair inh,ELG1 genotox,FLuc counter,NPC1 prom act
CCn1c(SCc2ccc(C(=O)Nc3nccs3)cc2)nnc1-c1ccc(NC(C)=O)cc1,5%,9%,?,-3%,11µM*,4%
Cc1cc(-c2ccc(Cl)cc2)n2nc(C)cc2n1,3%,·,-6%,-1%,-1%,-4%
CC(NC(=O)c1ccc2c(c1)sc1nc(-c3ccccc3)cn12)C12CC3CC(CC(C3)C1)C2 (stereo unspecified),·,·,·,·,0%,·
COc1cccc(/C=N/NC(=O)c2ccc(=O)n(C)c2)c1OC,2%,7%,?,4%,-3%,2%
O/N=C1/CCCSc2ccccc21,-4%,-6%,1%,-1%,0%,-5%
COCCNc1ccnc(-c2c(C)noc2C)n1,·,9%,·,·,·,·
Cc1cc(C(=O)COC(=O)CNC(=O)c2ccccc2)c(C)n1CC1CCCO1 (stereo unspecified),-12%,-6%,?,8%,19µM*,-4%
N/C(=N\OC(=O)COc1ccc2ccccc2c1Br)c1cccnc1,-2%,-2%,-6%,11%,19µM*,1%
COC(=O)c1ccc(-n2c(C)cc(-c3csc(NC(=O)c4ccc(S(=O)(=O)N(C)C)cc4)n3)c2C)cc1,-22%,-63%,13µM*,-8%,1%,-12%
COc1ccc(/C(C)=N\NC(=O)c2ccc3c(c2)OCO3)cc1OC,2%,-8%,?,3%,?,1%
O=C(Nc1nc2ccccc2[nH]1)c1ccc(Cl)cc1,0.32µM*,·,?,?,0.43µM*,0.32µM*
CC(C)(C)c1ccc(NC(=O)Nc2ccc(OCC(=O)N3CCOCC3)cc2)cc1,2.2µM*,16µM*,?,?,0.48µM*,3.2µM*
O=C(c1cc(-c2ccc(Cl)cc2)on1)N1CCOCC1,1µM*,3.2µM*,?,0.92µM*,2.7µM*,0.4µM*
COc1cccc([C@@H]2Oc3ccc(Br)cc3C(=O)[C@H]2OC(=O)Nc2ccc(C)c(Br)c2)c1,·,-4%,·,·,·,·
COc1ccc(-c2cc(C(=O)NCc3ccc(F)cc3)no2)cc1,·,-1%,·,·,1%,·
COc1ccc(CNC(=O)c2ccc3c(c2)N(Cc2cc(C)ccc2C)C(=O)CS3)cc1,·,-1%,·,·,-2%,·
COc1ccccc1NC(=O)c1c(C)cc(C)nc1SCC(=O)Nc1ccc(C)cc1,·,·,·,·,-14%,·
COc1ccc(CC(=O)Nc2cccc(SC)c2)cc1OC,-16%,-100%,5.2µM*,16%,3%,-13%
O=C(c1ccco1)n1nc(-c2ccccc2)nc1NCc1ccccc1Cl,·,-2%,·,·,2%,·
CC(C)c1ccc(NC(=O)COC(=O)C2CCCCC2)cc1,17%,·,?,6%,1.2µM*,11%
CCCCCC#CC[C@@H](O)/C=C/C=C/C=C\[C@@H](O)CCCC(=O)O,·,12%,·,·,·,·
Cc1nc(NC2CCCCC2)c2nc(-c3ccccc3)n(CCCN3CCOCC3)c2n1,·,-33%,·,·,·,·
O=[N+]([O-])c1cc(/C=N/O)ccc1Oc1cccc(Cl)c1,-12%,-6%,?,14%,-13%,-8%
COc1ccc(NC(=O)/C=C/c2ccc(F)cc2)cn1,?,?,?,12%,11µM*,?
Cc1ccc(-c2cc(C(=O)NNC(=O)c3csc(N4CCOCC4)n3)c3ccccc3n2)cc1,13%,·,?,-7%,13µM*,2%
SMILES,Rab9 prom act,SMN2 splice enh,ELG1 repair inh,ELG1 genotox,FLuc counter,NPC1 prom act
COC(=O)C1=C(C(=O)OC)[C@@H]2Nc3ccccc3[C@@]23C[C@@H](C(=O)OC)N(S(=O)(=O)c2cccs2)C3=N1,·,18%[9.22 µM],·,·,·,·
CCOC(=O)N1CCC(NC(=O)c2cc3c(-c4ccc(OC)c(OC)c4)nn(C)c3s2)CC1,0%,?,7.3µM*,-15%,-1%,3%
CN(C)c1ccc(NC(=S)NC23CC4CC(CC(C4)C2)C3)cc1,?,·,?,?,12µM*,-2%
COC(=O)c1ccccc1NC(=O)c1ccc2c(Cl)c3c(nc2c1)CCCC3,·,-1%,·,·,12µM*,·
O=C(Nc1ccc(F)c([N+](=O)[O-])c1)c1ccc2c(c1)C(=O)OC2=O,10%,·,13%,0%,-1%,-2%
COCCOc1ccc(C(F)(F)F)cc1Nc1nc2ccccc2o1,-1%,10%,?,?,15µM*,-2%
CCc1ccc(Cn2c(CNS(=O)(=O)c3ccc([N+](=O)[O-])cc3)nc3cccnc32)cc1,·,·,·,·,-1%,·
O=C(N/N=C\c1cccnc1)c1ccccc1O,?,·,?,?,7.6µM*,28%
COC(=O)CCC(NC(=O)c1cc(-c2ccc3c(c2)OCCO3)oc1C)C(=O)OC (stereo unspecified),-11%,6%,9%,4%,17µM*,-1%
COC(=O)c1sc(S(=O)(=O)NCC(=O)O)c(C(=O)OC)c1C,?,9%,3%,2%,-8%,-1%
COc1ccc(C(=O)NC2CC2)cc1OC1CCN(Cc2cc(C)c(C)cc2C)CC1,3%,·,-12%,-9%,0%,8%
C/C(=N\NC(=O)COc1ccccc1[N+](=O)[O-])c1cccc(NC(=O)c2ccncc2)c1,13%,·,9.2µM*,-17%,?,9%
Cc1cc(/C=N/NC(=O)c2cccs2)c(C)n1-c1cnccn1,3.5µM*,·,?,7.3µM*,4.8µM*,2µM*
CN(c1ncnc(N)c1[N+](=O)[O-])C1CCS(=O)(=O)C1 (stereo unspecified),7%,-13%,?,-15%,-1%,4%
CC(=O)c1cccc(NC(=O)CSc2ccc(-c3ccc4c(c3)OCO4)nn2)c1,?,12%,?,-3%,?,27%
COc1ccccc1NC(=O)CSc1nncn2c1cc1sccc12,·,·,·,·,-2%,·
O=C(Nc1nc2cc3c(cc2s1)OCCO3)c1ccncc1,1.6µM*,?,?,?,1.7µM*,2.2µM*
NC(=O)c1ccsc1NC(=O)c1ccc(N2CCCC2=O)cc1,0.63µM*,18µM*,?,1.6µM*,3µM*,2.2µM*
COC(=O)c1sccc1NC(=O)Nc1cc(C)cc(C)c1,-5%,·,?,?,7.6µM*,4%
O=C(C#Cc1ccccc1)c1cccc([N+](=O)[O-])c1,0%,-30%,?,10%,11µM*,1%
COc1ccc(OC)c(NC(=O)CSc2cn(CC(=O)N3CCOCC3)c3ccccc23)c1,·,·,·,·,6%,·
